Inconclusive results are not listed. The source made the active and inactive calls. Unless noted, calls come from the whole dose curve; as a rule, active = well fitted curve in the direction sought with a large enough effect in the repeat runs; inconclusive = weak or mixed curves; inactive = no such curve, though single readings can be large; an effect the other way counts as inactive or inconclusive.
Assays:
[1] = qHTS assay for small molecule agonists of the p53 signaling pathway (AID 651631; calls by dose curve; note: nearly all actives have a fitted effect of over 15% in size)
Summary of the method: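 HCT-116 cells carrying a beta-lactamase reporter under p53 response elements were dosed with compound for 16 h at 37 °C. LiveBLAzer B/G FRET substrate was then added for 2 h at room temperature, and fluorescence intensity was read to detect pathway agonism.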

[2] = qHTS assay for small molecules that induce genotoxicity in human embryonic kidney cells expressing luciferase-tagged ATAD5 (AID 651632); note: nearly all actives have a fitted effect of over 15% in size
Summary of the method: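 DMSO vehicle served as the control. HEK293T reporter cells, 16 hr at 37C, then 30 min Amplite at room temperature; ATAD5 induction is measured as luciferase activity.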

[3] = qHTS assay for small molecule agonists of the p53 signaling pathway - cell viability (AID 651633; calls by dose curve;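 note: p53RE-bla HCT reporter cells with a stable beta-lactamase p53 reporter; series mostly up to about 83 µM; nearly all actives have a fitted effect of over 30% in size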)
Summary of the method: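 Viability counter-read: CellTiter-Glo luminescence (30 min, room temperature) in the same p53RE-bla plates. These plates had been exposed to compounds for 16 h at 37 C.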

[4] = qHTS assay for small molecules that induce genotoxicity in human embryonic kidney cells expressing luciferase-tagged ATAD5 - cell viability (AID 651634; calls by dose curve; note: nearly all actives have a fitted effect of over 25% in size)
Summary of the method: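 Here HEK293T cells with the ATAD5 luciferase reporter are incubated with test compounds for 15.5 hr, and cytotoxicity is then gauged by measuring protease activity in live cells using fluorescence.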

[5] = qHTS assay for small molecule disruptors of the mitochondrial membrane potential - cell viability (AID 720634; calls by dose curve;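 note: human HepG2 liver cancer cells; series mostly up to about 83 µM; nearly all actives have a fitted effect of over 20% in size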)
Summary of the method: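 Viability of HepG2 cells is scored from ATP content by luminescence; cells are exposed to compound for 1 hr at 37 C and 5% CO2, then dosed with m-MPI dye before the CellTiter-Glo reagent.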

[6] = qHTS assay for small molecule disruptors of the mitochondrial membrane potential (AID 720635)
Summary of the method: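 Mitochondrial membrane potential tracked with Mito-MPS dye, red aggregates (ex 540/em 590 nm) against green monomers (ex 490/em 535 nm). Compound treatment 1 hr at 37C, dye 30 min in HepG2.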

[7] = qHTS assay to test for compound auto fluorescence at 590 nm (red) in HepG2 cells (AID 720674)
Summary of the method: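 We screened compounds on adherent HepG2 cells, incubating them for an hour at 37 C in 5% CO2 before reading emission at 590 nm under 540 nm excitation; values reflect equivalence to Rose Bengal sodium fluorescence.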

[8] = qHTS assay to test for compound auto fluorescence at 535 nm (green) in HepG2 cells (AID 720675)
[9] = qHTS assay to test for compound auto fluorescence at 460 nm (blue) in HEK293 cells (AID 720678)
Summary of the method: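 Blue-channel (Ex/Em 405/460 nm) intensity measured in HEK293 cultures after overnight compound exposure at 37C; signal expressed relative to triamterene. Cells plated 2,000 per well in 10% dialyzed FBS medium and allowed 4-5 hr to attach.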

[10] = qHTS assay to test for compound auto fluorescence at 590 nm (red) in HEK293 cells (AID 720679)
Summary of the method: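 Red-channel autofluorescence (Ex/Em 540/590 nm; Rose Bengal sodium reference) was measured after overnight 37C, 5% CO2 exposure of attached HEK293 cells, 2,000 per well in medium with 10% dialyzed FBS.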

[11] = qHTS assay to test for compound auto fluorescence at 535 nm (green) in HEK293 cells (AID 720680)
[12] = qHTS assay to test for compound auto fluorescence at 460 nm (blue) in HEK293 cell free culture (AID 720681)
Summary of the method: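 Blue fluorescence (Ex 405/Em 460 nm, triamterene-equivalent) was read immediately after pin transfer of compound or DMSO into medium (DMEM, 10% FBS) without cells.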

[13] = qHTS assay to test for compound auto fluorescence at 535 nm (green) in HEK293 cell free culture (AID 720682)
Summary of the method: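 Green-label autofluorescence (485 nm excitation, 535 nm emission) measured on compound added to cell-free culture medium (DMEM, 10% FBS). Output is expressed relative to fluorescein.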

[14] = qHTS assay to test for compound auto fluorescence at 590 nm (red) in HEK293 cell free culture (AID 720683)
Summary of the method: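 Red-channel autofluorescence of compounds in culture medium (DMEM, 10% FBS), no cells, measured at 540/590 nm. Rose Bengal sodium is the reference fluorophore for equivalence.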

[15] = qHTS assay to test for compound auto fluorescence at 590 nm (red) in HepG2 cell free culture (AID 720684)
Summary of the method: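 No cells present: MEM + 10% FBS only. Compound pinned in, red label read (540/590 nm). Activity = fluorescence equivalent to Rose Bengal sodium.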

[16] = qHTS assay to test for compound auto fluorescence at 460 nm (blue) in HepG2 cell free culture (AID 720685)
Summary of the method: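 Cell-free plates of MEM plus 10% FBS received 23 nL compound or DMSO vehicle; blue-channel (405/460 nm) intensity scored against triamterene as reference fluorophore.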

[17] = qHTS assay to test for compound auto fluorescence at 535 nm (green) in HepG2 cell free culture (AID 720686)
[18] = qHTS assay to test for compound auto fluorescence at 460 nm (blue) in HepG2 cells (AID 720687)
Summary of the method: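 Blue-channel autofluorescence (Ex/Em 405/460 nm, triamterene-equivalent) was measured after 1 hr compound exposure at 37 C, 5% CO2. Cells were HepG2, plated overnight at 37 C in MEM plus 10% FBS.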

[19] = target: Glucocorticoid receptor (Homo sapiens) (UniProt P04150); experiment: qHTS assay to identify small molecule agonists of the glucocorticoid receptor (GR) signaling pathway (AID 720691; active = well fitted activation curve with a large enough effect in the signal ratio in the repeat runs, not every such curve was filed as active; the % refers to the signal ratio)
Chain of Glucocorticoid receptor (Homo sapiens) (P04150 whole entry, looked up): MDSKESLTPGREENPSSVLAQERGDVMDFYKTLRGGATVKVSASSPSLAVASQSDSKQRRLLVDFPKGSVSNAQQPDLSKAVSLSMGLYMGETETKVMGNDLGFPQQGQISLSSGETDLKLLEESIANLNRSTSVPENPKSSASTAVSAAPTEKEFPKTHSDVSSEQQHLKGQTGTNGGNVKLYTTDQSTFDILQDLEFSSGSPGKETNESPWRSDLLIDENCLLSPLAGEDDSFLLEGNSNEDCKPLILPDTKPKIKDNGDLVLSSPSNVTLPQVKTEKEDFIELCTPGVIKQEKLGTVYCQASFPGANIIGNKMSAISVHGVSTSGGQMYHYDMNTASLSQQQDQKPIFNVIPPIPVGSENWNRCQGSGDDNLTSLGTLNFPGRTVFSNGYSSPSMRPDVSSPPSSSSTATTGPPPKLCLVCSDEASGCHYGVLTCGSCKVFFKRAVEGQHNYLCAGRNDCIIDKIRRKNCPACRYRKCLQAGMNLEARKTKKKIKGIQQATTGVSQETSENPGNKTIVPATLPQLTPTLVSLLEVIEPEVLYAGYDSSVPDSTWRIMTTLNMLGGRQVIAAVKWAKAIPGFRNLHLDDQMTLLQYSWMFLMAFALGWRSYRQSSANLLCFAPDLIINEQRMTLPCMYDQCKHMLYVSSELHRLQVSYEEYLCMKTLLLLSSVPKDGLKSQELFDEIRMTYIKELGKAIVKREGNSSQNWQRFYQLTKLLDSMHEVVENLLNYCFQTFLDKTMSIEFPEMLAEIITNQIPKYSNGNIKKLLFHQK
Summary of the method: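 Compounds in DMSO, alongside positive controls, were added to GR-bla HeLa reporter cells and incubated 18 h at 37 C; GRE-driven beta-lactamase was detected by fluorescence after 2 h with FRET substrate at room temperature.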

[20] = target: Glucocorticoid receptor (Homo sapiens) (UniProt P04150); experiment: qHTS assay to identify small molecule antagonists of the glucocorticoid receptor (GR) signaling pathway (AID 720692; active = well fitted inhibition curve with a large enough effect in the signal ratio in the repeat runs, not every such curve was filed as active; the % refers to the signal ratio)
Summary of the method: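 In a 1536-well cell format, compounds were added 4 h after seeding GR-bla HeLa cells, together with dexamethasone at 5 nM final; reporter activity was measured by FRET-substrate fluorescence following 18 h at 37 C.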
% is set by controls: 0 for no effect and ±100 for the full control effect.

C=CCOCC(CO)(COCC=C)COCC=C
inactive: outcome [1] | outcome [2] | outcome [3] | Potency [4] | outcome [5] | Potency [6] | outcome [7] | outcome [8] | outcome [9] | outcome [10] | outcome [11] | outcome [12] | outcome [13] | outcome [14] | outcome [15] | outcome [16] | outcome [17] | outcome [18] | Potency [19] | outcome [20]

Cc1ccccc1C(=O)N1CC/C(=N\OS(=O)(=O)O)c2ccc(Cl)cc21
inactive: outcome [1] | outcome [2] | outcome [3] | Potency [4] | outcome [5] | Potency [6] | outcome [7] | outcome [8] | outcome [9] | outcome [10] | outcome [11] | outcome [12] | outcome [13] | outcome [14] | outcome [15] | outcome [16] | outcome [17] | outcome [18] | Potency [19] | outcome [20]

C=CCCCCCCCCCCC
inactive: activation [1] -4.17% [at 8.3 µM] | activation [2] 1.83% [at 8.08 µM] | activity change, negative = cytotoxicity [3] 6.07% [at 8.08 µM] | activity, negative = cytotoxicity [4] -5.67% [at 8.08 µM] | activity change, negative = cytotoxicity [5] 9.56% [at 8.08 µM] | ratio activity, negative = MMP loss [6] -12.5% [at 8.08 µM] | fluorescence, relative to Rose Bengal [7] 0.0415% [at 3.72 µM] | fluorescence, % of fluorescein control [8] 0.103% [at 3.72 µM] | fluorescence, % of triamterene [9] -0.171% [at 3.72 µM] | fluorescence, % of fluorescent control [10] -0.0532% [at 3.72 µM] | fluorescence, % of fluorescein [11] 0.0165% [at 3.72 µM] | fluorescence, % of fluorescent control [12] -0.158% [at 3.72 µM] | activity change [13] 0.0052% [at 3.72 µM] | fluorescence, % of fluorescent control [14] -0.0144% [at 3.72 µM] | fluorescence, % of Rose Bengal [15] 0.0242% [at 3.72 µM] | fluorescence, % of fluorescent control [16] 0.0228% [at 3.72 µM] | fluorescence, % of fluorescein control [17] 0.0296% [at 3.72 µM] | fluorescence, % of fluorescent control [18] -0.017% [at 3.72 µM] | activation [19] -0.645% [at 6.9 µM] | activity change, negative = inhibition [20] -6.37% [at 7.04 µM]

CCC(C)(C)C1CCC(=O)CC1
inactive: outcome [1] | outcome [2] | outcome [3] | Potency [4] | outcome [5] | Potency [6] | outcome [7] | outcome [8] | outcome [9] | outcome [10] | outcome [12] | outcome [13] | outcome [14] | outcome [15] | outcome [16] | outcome [17] | outcome [18]

CCCO
inactive: outcome [1] | outcome [2] | outcome [3] | Potency [4] | outcome [5] | Potency [6] | outcome [7] | outcome [8] | outcome [9] | outcome [10] | outcome [11] | outcome [12] | outcome [13] | outcome [14] | outcome [15] | outcome [16] | outcome [17] | outcome [18] | Potency [19] | outcome [20]

CC(=O)/C=C/c1ccco1
inactive: outcome [1] | outcome [2] | outcome [3] | Potency [4] | outcome [5] | Potency [6] | outcome [7] | outcome [8] | outcome [9] | outcome [10] | outcome [11] | outcome [12] | outcome [13] | outcome [14] | outcome [15] | outcome [16] | outcome [17] | outcome [18]

CCOC(=O)CC(CC(=O)OCC)(OC(C)=O)C(=O)OCC
inactive: outcome [1] | outcome [2] | outcome [3] | Potency [4] | outcome [5] | outcome [7] | outcome [8] | outcome [9] | outcome [10] | outcome [11] | outcome [12] | outcome [13] | outcome [14] | outcome [15] | outcome [16] | outcome [17] | outcome [18]
